Data from PubChem BioAssay AID1508625 (Wald Lab, School of Medicine, Case Western Reserve …, 2021).

Test: enhancers of NK cell killing of ovarian tumor cells, primary screen, imaging, OVCAR3, primary NK cells, calcein-AM imaging (AID 1508625);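 also: compound given to NK cells 16 h before adding targets at 1.5 to 1 ratio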
Details: OVCAR3 lysis by primary NK cells, at 5 µM; z-score: measured here: robust Z-score, single-point normalisation

Structure (SMILES) | corrected activity, negative = more killing [%] | z-score
CCOC(=O)CC(NCc1ccc(Cl)c([N+](=O)[O-])c1)c1cccs1 (configuration not stated) | -7.84 | -2.12
O=C(Nc1cc([N+](=O)[O-])ccc1Cl)c1cnc2n(c1=O)CCS2 | -1.04 | -0.332
CCOc1ccc2nc(SCC(=O)NC3CC3)sc2c1 | -5.49 | -1.7
Cn1c2ccccc2c(=Nc2ccc(Br)cc2)c2ccccc21 | -4.16 | -1.48
O=C(NCC1CCCO1)Nc1cccc(Cl)c1 (configuration not stated) | 1.53 | 0.544
COC(=O)c1c(NC(=O)c2cc3ccccc3c(=O)o2)sc2c1CCC(C)C2 (configuration not stated) | -0.836 | -0.344
COc1cc2c(cc1NC(=O)COc1ccccc1F)oc1ccccc12 | 0.193 | 0.0792
CCOC(=O)c1sc(N2C(=O)C(=O)C(=C(O)c3ccccc3)C2c2ccc(C(C)(C)C)cc2)nc1C (configuration not stated) | -1.11 | -0.48
Cc1ccc(OCCCN2CCNCC2)c([N+](=O)[O-])c1 | -1.55 | -0.864
COc1ccc(Oc2c(C(F)(F)F)oc3cc(OC(=O)c4ccc(OC)c(OC)c4)ccc3c2=O)cc1 | -1.55 | -0.672
CC(=O)Nc1ncc(Br)cc1[N+](=O)[O-] | -1.26 | -0.391
COc1ccc(-c2nn(-c3ccccc3)cc2C(=O)OCc2ccccc2)cc1 | -2.27 | -1.22
COc1ccc(OC)c(NC(=O)c2cc3c(=O)n4ccccc4nc3s2)c1 | -6.86 | -1.95
CN1C(=O)C(=O)C(=C(O)c2ccc(Br)cc2)C1c1ccccc1 (configuration not stated) | -1.99 | -0.867
Cc1cc(OCCN2CCCCCC2)ccc1[N+](=O)[O-] | -3.28 | -1.82
COc1c(Cl)cccc1NC(=O)c1cccc2ccccc12 | -3.52 | -1.31
